Screens as filed in PubChem BioAssay.
Shown are actives, neighbours in structure and some others; about 2.2% of the full set was active somewhere.
Ba/F3 V617F tox: reduced viability of JAK2V617F-dependent Ba/F3 cells, primary screen, JAK2V617F inhibitor project, cell-based, Ba/F3 EpoR-JAK2V617F, luminescence; 220,000 tested, 1.1% active; ATP luminescence; inhibition, % at 5.6 µM; AID 1446, 2008;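 active = inhibition above the campaign mean plus 3 SD over all tested compounds, cut at about 24% in these data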;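 note: cytokine-independent growth of Ba/F3 cells driven by EpoR plus mutant JAK2; 0% = DMSO-treated cells and 100% = JAK inhibitor I control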
aSyn UTR inh: MLPCN primary screen, SNCA 5' untranslated region | inhibition, % (tested at 7.5 µM) | 300,000 tested, 0.82% active | AID 1813, 2009 | alpha-synuclein 5'UTR reporter, inhibitor activity; in the data active = inhibition above about 60%;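 note: H4 neuroglioblastoma cells stably carrying SNCA 5'UTR luciferase fusion; 0% = DMSO wells and 100% = positive control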
KLF5 inh: KLF5 expression inhibitors, primary screen, DLD-1 cells, luminescence. AID 1700, 2009. DLD-1 KLF5 promoter-luciferase reporter. inhibition, % at 5 µM. 290,000 tested, 0.23% active;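 active = inhibition above a per-plate limit of that plate's mean compound inhibition plus 3 SD, cut at about 60% in these data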;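 note: 0% = DMSO wells and 100% = LY294002 at 200 µM; higher means less KLF5 promoter-driven luciferase light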
IEC-6 tox-1: cytotoxicity in IEC-6 intestinal epithelial cells, primary screen, cytotoxicity control for KLF5 inhibitor project, cell-based, luminescence | 290,000 tested, 0.78% active | IEC-6 cytotoxicity, luminescence viability | inhibition, % at 5 µM; in the data active = inhibition above about 22%;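 note: 0% = plate median of test compound wells and 100% = cytotoxic reference compound wells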
BaF3 tox: parental Ba/F3 cell viability inhibition, counter-screen for JAK2V617F inhibitor project, murine pro-B, CellTiter-Glo luminescence | CellTiter-Glo ATP luminescence | inhibition, % at 5.6 µM | 220,000 tested, 1.1% active;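 active = inhibition above a per-campaign cutoff, the mean inhibition of all tested compounds plus 3 SD, cut at about 27% in these data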;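 note: 0% = DMSO wells and 100% = JAK Inhibitor I control wells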
APP transl inh: inhibitors of APP translation via 5'UTR reporter, primary screen, APP 5'UTR luciferase, SH-SY5Y cells | SH-SY5Y APP 5'UTR-luciferase reporter, luminescence | inhibition, % at 2 µM | 190,000 tested, 0.82% active | AID 1285, 2008;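 active = inhibition above a set limit, derived from the sample mean plus 3 SD, cut at about 45% in these data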
KLF5 inh confirm: KLF5 expression inhibitors, confirmation, DLD-1 cells, luminescence. shares compounds with KLF5 inh. DLD-1 KLF5 promoter firefly luciferase reporter. inhibition, % at 4 µM. 610 tested, 79% active;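 active = inhibition above a set limit taken from the earlier primary screen, cut at about 63% in these data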;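 note: 0% = DMSO wells and 100% = LY294002 at 200 µM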
IEC-6 tox-2: cytotoxicity in rat IEC-6 cells, cytotoxicity control for KLF5 inhibitor project, cell-based, luminescence, triplicate; IEC-6 rat intestinal cells, viability luminescence; 610 tested, 56% active; inhibition, % at 4 µM; AID 1905, 2009; shares compounds with KLF5 inh; in the data active = inhibition above about 23%;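 note: cells exposed to compounds for 48 hours before viability read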
* marks the source's active call; other numbers are inactive results; · = not tested or not shown.

SMILES	Ba/F3 V617F tox	aSyn UTR inh	KLF5 inh	IEC-6 tox-1	BaF3 tox	APP transl inh	KLF5 inh confirm	IEC-6 tox-2
O=C(Nc1cccnc1)c1ccco1	1.0	-12.7	-8.4	-4.4	6.2	26.0	·	·
COc1ccc(NC(=O)C2Cc3cccc(OC)c3O/C2=N\O)cc1 (configuration not stated)	·	-4.1	8.9	3.7	·	·	·	·
CCCCN1C=CC(=C2C(=O)c3ccccc3C2=O)C=C1	20.8	98.5*	94.7*	19.4	21.9	58.5*	55.5	8.2
O=c1[nH]c(=O)n([C@H]2C[C@H](O)[C@@H](CO)O2)cc1F	99.5*	80.2*	62.3*	93.8*	97.5*	69.0*	45.2	87.2*
N/C(=N\OC(=O)c1ccc(Cl)cc1Cl)c1ccccn1	14.3	88.8*	95.4*	13.7	22.1	-32.2	46.3	3.4
COc1cc(C(=O)Nc2sc3c(c2C(=O)O)CCC(C)C3)cc(OC)c1OC (configuration not stated)	·	55.9	73.8*	-5.7	·	·	20.4	5.2
O=C1CCCc2nc3c(cc21)C(O)Oc1ccccc1-3 (configuration not stated)	-1.6	-31.0	109.6*	2.1	-2.2	-9.8	-4.4	5.4
C=CCN1C(=O)c2ccc(C(=O)N3CCN(S(=O)(=O)c4cccc(F)c4)CC3)cc2C1=O	·	2.7	·	·	·	·	·	·
COc1cccc(N2CCN(C(=O)c3ccc(CS(=O)Cc4ccc(C)cc4)o3)CC2)c1 (configuration not stated)	·	14.3	1.4	-6.5	·	·	·	·
COc1cc(NC(=O)CSc2nnc(-c3cc(C)on3)o2)cc(OC)c1	·	-14.3	-2.1	-12.4	·	·	·	·
c1ccc(-c2noc(-c3ccc4ccccc4c3)n2)nc1	2.3	113.1*	81.6*	7.4	6.0	48.6*	106.0*	7.8
CCCCC(=O)NC(c1ccc(C(C)C)cc1)c1ccc2cccnc2c1O (configuration not stated)	·	111.8*	68.7*	15.9	·	·	79.7*	45.5*
Cc1ccccc1OCC(=O)Nc1cccc(C(=O)O)c1	-1.5	105.3*	95.2*	-2.2	3.3	68.3*	96.0*	4.0
COc1cc2c(ccc3cc(OC)c(OC)c(O)c32)cc1O	·	0.0	·	·	·	·	·	·
C=CCc1cccc(/C=N/NC(=O)c2ccc3nc[nH]c3c2)c1O	·	43.3	62.7*	11.5	·	·	45.7	27.4*
Cc1ccc(-c2nc3ccc(Cl)cc3n2OC(C)C(=O)O)cc1 (configuration not stated)	9.4	-126.7	66.3*	3.5	13.0	-116.5	-16.7	9.3
O=C(CN1C(=O)/C(=C\C=C\c2ccccc2)SC1=S)Nc1ccc(F)cc1	2.1	-40.7	11.4	-0.1	4.4	-11.3	·	·
Cc1nn(-c2nc3ccccc3[nH]2)c(=O)c2ccccc12	83.2*	115.0*	110.0*	84.6*	87.2*	74.1*	104.5*	63.1*
CN(C)c1ccc(Nc2nc(N)c3ccccc3n2)cc1	·	109.1*	90.8*	21.7	·	·	67.1*	10.1
Cc1nc(NC2=NCN(C3CCCCC3C)CN2)nc2ccccc12 (configuration not stated)	2.2	·	15.8	5.6	1.0	-8.2	·	·
COc1ccc(C(=O)NNC(=O)c2ccccn2)cc1	12.1	79.0*	77.4*	24.5*	11.3	-125.2	-126.7	1.0
O=C(N/N=C/c1c(O)ccc2ccccc12)c1ccc(Br)o1	·	106.3*	67.6*	12.1	·	·	86.4*	7.9
O=C(CN1CCCC1)Nc1c(Cl)cccc1Cl	·	10.4	3.1	5.1	·	·	·	·
COc1ccc(C(=O)c2no[n+]([O-])c2C(=O)c2ccc(OC)cc2)cc1	3.4	-20.6	-42.8	3.5	7.7	-8.9	·	·
COc1ccc(C2C(=O)c3ccccc3C2=O)c(OC)c1	-1.6	-265.4	-21.9	1.0	-0.7	-10.2	·	·
SMILES	Ba/F3 V617F tox	aSyn UTR inh	KLF5 inh	IEC-6 tox-1	BaF3 tox	APP transl inh	KLF5 inh confirm	IEC-6 tox-2
CCN(c1ccccc1)S(=O)(=O)c1ccc2c(c1)CC(C)N2C(=O)C1CC1 (configuration not stated)	·	0.3	-17.2	5.6	·	·	·	·
NNC(=O)c1ncoc1-c1ccc(Cl)cc1	-1.7	8.6	4.9	-2.1	-1.1	·	·	·
C=CS(=O)(=O)c1ccc(Oc2ccc(S(=O)(=O)C=C)cc2)cc1	84.0*	-108.2	76.8*	75.7*	67.8*	90.5*	46.8	37.6*
O=C(Nc1ccc(F)cc1F)c1csc(-c2ccccc2)n1	0.8	-95.3	-8.0	-3.7	3.0	-30.0	·	·
CC1(C)N=C(N)N=C(N)N1c1ccc(OCCCOc2ccccc2)c(Cl)c1	97.3*	78.3*	76.9*	81.8*	101.6*	·	72.7*	65.6*
CC(=O)c1c(C)oc2c1C(=O)c1ccccc1C2=O	-1.3	-62.1	-12.3	3.2	7.5	2.1	·	·
Cc1ccc(-n2nnc(-c3nccs3)n2)cc1	0.6	95.4*	62.6*	5.2	1.7	-117.9	64.0*	14.2
COC(=O)c1cc(C(=O)N2CCN(c3ccccc3OC)CC2)cc([N+](=O)[O-])c1	67.0*	43.7	73.6*	69.0*	70.6*	92.5*	79.6*	63.1*
CSc1nnc(NC(=O)c2ccc3c(c2)OCO3)s1	·	81.4*	74.8*	-2.6	·	·	61.6	-1.8
O=C(c1cc(-c2ccccc2Cl)on1)N1CCCC1	·	24.0	74.3*	2.8	·	·	65.3*	-8.3
CC(C)(C)c1ccc(C(=O)O/N=C(\N)c2ccccc2)cc1	·	53.3	71.3*	-1.2	·	·	65.8*	7.0
O=C(O)c1ccc(N/N=C/c2ccc3nccnc3c2)cc1	5.2	94.0*	98.0*	3.0	1.7	·	103.2*	2.4
Cc1cc(C)nc(Nc2cccc(C(F)(F)F)c2)n1	·	-11.6	-23.4	-14.9	·	·	·	·
O=C(O)c1ccc(N/N=C/c2c[nH]c3ccccc23)cc1	·	78.6*	77.0*	-4.3	·	·	69.9*	7.3
COC1CCCN(Cc2cn(C)nc2-c2ccc(Oc3ccccc3)cc2)C1 (configuration not stated)	3.8	6.2	15.6	3.9	7.4	11.5	·	·
C/C(=N\NC(=O)c1ccccc1NC(=O)c1ccc(Cl)cc1)c1ccncc1	18.7	28.0	65.0*	13.0	20.7	-62.1	107.0*	66.9*
Cc1ccc(-c2nc3cnccn3c2Nc2ccc3c(c2)OCO3)o1	-4.0	20.5	-2.7	-7.0	0.8	9.3	·	·
O=C(CSc1nnc(-c2ccncc2)o1)Nc1ccccc1C(F)(F)F	·	0.9	-10.0	-2.6	·	·	·	·
